Measurements taken from PubChem BioAssay (NCI).
The panel holds about 83,000 compounds, 20% with a hit somewhere; the sample as a whole holds those more often.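 Values shown are percent growth following 48 h exposure of cells in 96-well plates to a single concentration of compound; below 10 was considered active.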 A number with no mark means an inactive call. Active and inactive are the calls of the source.

Experiments:
Assay in all cases: NCI-60 one-dose screen, 48 h (100 = growth as untreated, 0 = no growth, -100 = all killed)
Conditions in all cases: 10 µM unless noted
HCT-15 colon = test system: HCT-15 colon
HT29 colon = test system: HT29 colon
SNB-19 CNS = test system: SNB-19 CNS
U251 CNS = test system: U251 CNS
PC-3 prostate = test system: PC-3 prostate
SK-MEL-5 melanoma = test system: SK-MEL-5 melanoma
UACC-62 melanoma = test system: UACC-62 melanoma
SK-MEL-28 melanoma = test system: SK-MEL-28 melanoma
EKVX NSCLC = test system: EKVX NSCLC
SN12C renal = test system: SN12C renal
UO-31 renal = test system: UO-31 renal
TK-10 renal = test system: TK-10 renal
ACHN renal = test system: ACHN renal
CAKI-1 renal = test system: CAKI-1 renal
A498 renal = test system: A498 renal
MOLT-4 leukemia = test system: MOLT-4 leukemia
SK-MEL-2 melanoma = test system: SK-MEL-2 melanoma
CCRF-CEM leukemia = test system: CCRF-CEM leukemia
LOX IMVI melanoma = test system: LOX IMVI melanoma

| Compound | growth (HCT-15 colon) | growth (HT29 colon) | growth (SNB-19 CNS) | growth (U251 CNS) | growth (PC-3 prostate) | growth (SK-MEL-5 melanoma) | growth (UACC-62 melanoma) | growth (SK-MEL-28 melanoma) | growth (EKVX NSCLC) | growth (SN12C renal) | growth (UO-31 renal) | growth (TK-10 renal) | growth (ACHN renal) | growth (CAKI-1 renal) | growth (A498 renal) | growth (MOLT-4 leukemia) | growth (SK-MEL-2 melanoma) | growth (CCRF-CEM leukemia) | growth (LOX IMVI melanoma) |
| --- | --- | --- | --- | --- | --- | --- | --- | --- | --- | --- | --- | --- | --- | --- | --- | --- | --- | --- | --- |
| O=C(Nc1ccncc1)C(=O)c1cn(S(=O)(=O)c2ccc(Cl)cc2)c2ccccc12 | 26.6% | 2.91% (active) | 44.7% | 31.3% | 41.7% | 17.1% | 30.7% | 46.4% | 53.5% | 34% | 42.1% | 81.9% | 52.8% | 44.9% | 53.6% | 48% |  |  |  |
| O=S(=O)(NCCNc1nccc(-c2c(-c3cccc(O)c3)nc3sccn23)n1)c1ccc(F)cc1 | 81% | 38.3% | 111% | 79.4% | 65.7% | 39.8% | 16.7% | 43.5% |  | 63.9% | 83.4% | 108% | 60.2% |  | 76.4% | 44.5% | 41.7% | 41.7% |  |
| CC(C)C(C(=O)NCCN1CCOCC1)N1C(=O)/C(=C/c2ccc(Br)cc2)SC1=S (stereo not drawn) | 99.9% | 109% |  | 98% | 90.1% | 98.2% | 87.8% | 96.9% | 104% | 93.8% | 84.9% | 121% | 101% |  | 96.8% | 102% | 93.9% | 97.8% | 99% |
| CCOC(=O)CC(=O)OC | 102% | 96.5% |  | 101% | 95.3% | 100% | 104% | 104% | 99.1% | 108% | 90.4% | 106% | 107% | 91.2% | 92.2% | 83.3% | 107% | 97.5% | 100% |
| O=C(O)c1nc(-c2ccccc2)oc1N1CCOCC1 | 101% | 108% |  | 90.9% | 100% | 105% | 85.2% | 98.7% | 104% | 99% | 81.6% | 91.9% | 101% | 92.2% | 114% | 105% | 97% | 107% | 108% |
| O=C1c2ccccc2-c2ccccc2C1(Cl)Cl | -60.2% (active) | -38.4% (active) | -83.5% (active) | -90.1% (active) | -29.5% (active) |  | -83.4% (active) |  | -93.2% (active) | -76.1% (active) | -100% (active) | 90% | -67% (active) | -92.1% (active) | 101% | 0.097% (active) | -71% (active) | 11.2% | -31.8% (active) |
| COc1ccc(-c2c(N)n[nH]c2-c2cc3c(c(OC)c2OC)OCO3)cc1 | 101% | 103% | 104% | 94.1% | 101% |  | 82.9% | 104% | 92.4% | 92.5% | 84% | 101% | 96.9% | 94.4% | 75.7% | 96.5% |  |  | 95% |
| O=C(NNC(=O)N1c2ccccc2C=Cc2ccccc21)c1ccccc1 | 101% | 103% |  | 109% | 98.5% | 104% | 101% | 102% | 91.7% | 102% | 96% | 96% | 102% | 97.3% | 103% |  | 119% | 98.9% | 104% |
| CCOC(=O)c1cc(C(=O)c2cc(OC)c(OC)c(OC)c2)n2c1ccc1ccccc12 | 25.7% | 9.65% (active) |  | 49% | 21.9% | 9.89% (active) | 32.1% | 55.9% | 52.2% | 25.3% | 32.2% | 80.6% | 33.5% | 27.3% | -10.9% (active) | 33.4% | 50.2% | 8.36% (active) | 40.4% |
| Cc1ccc(NS(=O)(=O)c2cc(C)ccc2C)cc1 | 32.9% | 10.8% | 53.1% | 36.8% | 57.6% |  | 40% | 61.5% | 55.4% | 60.8% |  |  | 70.7% | 25.3% | 38.7% |  | 20.3% |  | 41% |
| COc1ccc(C2C=C(c3ccc(OC)c(OC)c3)N=C3SC=C(C)N32)c(Br)c1 (stereo not drawn) | 92.8% | 107% | 110% | 96.3% | 103% |  | 106% | 110% |  | 108% | 94.8% | 107% | 95% |  | 115% | 84% | 101% | 101% | 109% |
| COC(=O)[C@]12CC[C@@H](C)[C@H](C)[C@@H]1C1=CC[C@@H]3[C@@]4(C)C(C=O)=C[C@@](C)(COC(=O)c5ccco5)[C@@H]4[C@H](O)C[C@@]3(C)[C@]1(C)CC2 | -78.3% (active) | -64.4% (active) | 7.8% (active) | -76.8% (active) | -8% (active) |  |  |  | -18.1% (active) | -19.7% (active) | -76.3% (active) | 11.5% | -47.7% (active) | -6.76% (active) | -2.1% (active) | -0.738% (active) | -44.4% (active) | -24.1% (active) | -91.4% (active) |
| Cn1ccc(Nc2nccc(Oc3ccc(C(=O)Nc4cccc(F)c4)c(Cl)c3)n2)c1 | 91.9% | 100% | 77.6% | 96.2% | 63.6% |  | 66.8% | 96.6% | 47.1% | 73.4% | 62.6% | 54.4% | 44.7% | 69.6% | 46.9% | 83.3% | 58% | 58.4% |  |
| CC(C)(C)n1cc(-c2ccnc(NCCNS(=O)(=O)c3ccc(C(F)(F)F)cc3)c2)c(-c2cccc(O)c2)n1 | 11.7% | 12.4% |  | 36.8% | 25.4% | 20.9% | 64.1% | 51.3% | 52.2% | 52.8% | 48.1% | 98.7% | 57.1% |  | 55.1% | 28.9% | 66.5% | 46.1% | 25.8% |
| CCN(CC)CCCNc1nccc2ccc(Cl)cc12 | 104% | 96.9% |  | 96.8% | 73.6% | 99.3% | 108% | 117% | 103% | 99.6% | 94.7% |  | 112% | 108% | 97.9% | 103% | 114% | 93.1% | 94.7% |
| COc1ccc(C(=O)N2NC(=O)/C(=C/c3ccc(Br)cc3)N=C2c2ccccc2)cc1 | 94.8% | 93.2% | 87.4% | 72.9% |  | 93.8% | 68.3% | 94.5% | 95.7% | 74.1% | 92.8% | 107% | 87.8% |  | 83.5% | 17.3% |  |  | 87.9% |
| Brc1cccc(-c2cc(-c3ccc4c(c3)OCCCO4)[nH]n2)c1 | 29.7% [25 µM] | 12.7% [25 µM] | 72.2% [25 µM] | 47.4% [25 µM] | 55.9% [25 µM] |  | 60.2% [25 µM] | 76.5% [25 µM] | 54.7% [25 µM] | 62.7% [25 µM] |  | 71.1% [25 µM] | 75.8% [25 µM] | 39.6% [25 µM] | 70% [25 µM] | 56.8% [25 µM] | 46.1% [25 µM] | 57.5% [25 µM] | 43.9% [25 µM] |
| COc1ccc(OC)c(/C=C2\Oc3cc(OCCCN4CCCC4)ccc3C2=O)c1 | 20% | 10.3% | 82.1% | 74.2% | 82.9% |  | 95.9% | 87.4% | 80.4% | 76.2% | 56.7% | 99.8% | 78.2% | 82% |  | 54.8% | 104% | 50.8% |  |
